From the supplement of paper PMC4237247

test system: HeLa; experiment: percent cells in G1 phase; higher = more G1 arrest; conditions: 10 µM; 20 h; hit class: G1-phase inhibitor
Experimental: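 HTS of 79,827 drug-like compounds at 10 uM. HeLa cells in 384-well plates were treated for 20 h, fixed, stained with Vybrant DyeCycle Green and scanned on an Acumen eX3 cytometer to give per-well cell cycle profiles (% cells in each phase). The plate Z' was 0.51. Only hits are listed: G1 hits >4 SD and S hits >5 SD from the mean.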

| SMILES | percent cells in G1 phase [%] |
| --- | --- |
| CNC1CC2OC(C)(C1OC)n1c3ccccc3c3c4c(c5c6ccccc6n2c5c31)C(=O)NC4 (centres undefined) | 86.7 |
| C[C@@H]1O[C@@H](O[C@H]2C[C@@H](O)[C@]3(CO)[C@H]4[C@H](O)C[C@]5(C)[C@@H](C6=CC(=O)OC6)CC[C@]5(O)[C@@H]4CC[C@]3(O)C2)[C@H](O)[C@H](O)[C@H]1O | 70.1 |
| CNc1ccc2oc(C[C@H]3O[C@@]4(CC[C@H]3C)O[C@H]([C@H](C)C(=O)c3ccc[nH]3)[C@H](C)C[C@H]4C)nc2c1C(=O)O | 84.7 |
| C[C@@H]1C[C@@H]([C@H](O)CC2CC(=O)NC(=O)C2)C(=O)[C@@H](C)C1 [Cycloheximide] | 77 |
| C/C(=C\c1ccc(Cl)cc1)[N+](=O)[O-] | 69.2 |
| CC(C)(C)c1cc(C=C(C#N)C#N)cc(C(C)(C)C)c1O | 75.1 |
| C/C=C(/C)C(=O)O[C@H]1C(C)=C2[C@H]([C@@H]1OC(=O)CCCCCCC)[C@@](C)(OC(C)=O)C[C@H](OC(=O)CCC)[C@@]1(O)[C@H]2OC(=O)[C@@]1(C)O | 81.5 |
| C[C@@]12C(=O)OC(=O)[C@]1(C)[C@H]1CC[C@@H]2O1 | 70.6 |
| O=[N+]([O-])c1ccc(NCCO)c2ncccc12 | 69.5 |
